# Measured values published in the supplement of paper PMC4466140.
# Experiments:
# Assay in all cases: SPOT peptide array binding signal intensity (averaged, normalized) (arbitrary units (background-subtracted, floor 0; scale differs between SH3 domains)); higher = stronger binding of the SH3 domain to the peptide
# AgAbp1 = molecular target: AgAbp1
# Procedure, shortened: (§1)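 Binding signal is given in arbitrary units that differ between domains and is the normalized, background-subtracted spot intensity averaged across replicates. Each GST-SH3 fusion from one of four yeast species was made in E. coli BL21(DE3), purified on glutathione Sepharose and incubated at 10 μg/ml overnight at 4°C on cellulose-bound synthetic 15-mer peptides in which cysteines were replaced by serines. Detection used anti-GST antibody, an HRP anti-mouse secondary and luminol, followed by imaging and Genespotter quantification.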
# AgBbc1 = molecular target: AgBbc1
# Procedure, shortened: as §1
# AgBem1-D1 = molecular target: AgBem1-D1
# Procedure, shortened: as §1
# AgBzz1-D1 = molecular target: AgBzz1-D1
# Procedure, shortened: as §1
# AgBzz1-D2 = molecular target: AgBzz1-D2
# Procedure, shortened: as §1
# AgCyk3 = molecular target: AgCyk3
# Procedure, shortened: as §1
# AgFus1 = molecular target: AgFus1
# Procedure, shortened: as §1
# AgHof1 = molecular target: AgHof1
# Procedure, shortened: as §1
# AgHse1 = molecular target: AgHse1
# Procedure, shortened: as §1
# AgLsb1 = molecular target: AgLsb1
# Procedure, shortened: as §1
# AgLsb4 = molecular target: AgLsb4
# Procedure, shortened: as §1
# AgMyo5 = molecular target: AgMyo5
# Procedure, shortened: as §1
# AgNbp2 = molecular target: AgNbp2
# Procedure, shortened: as §1
# AgRvs167 = molecular target: AgRvs167
# Procedure, shortened: as §1
# AgSho1 = molecular target: AgSho1
# Procedure, shortened: as §1
# AgSla1-D1-D2 = molecular target: AgSla1-D1-D2
# Procedure, shortened: as §1
# AgSla1-D3 = molecular target: AgSla1-D3
# Procedure, shortened: as §1
# CaAbp1-D1 = molecular target: CaAbp1-D1
# Procedure, shortened: as §1
# CaAbp1-D2 = molecular target: CaAbp1-D2
# Procedure, shortened: as §1
# CaBbc1 = molecular target: CaBbc1
# Procedure, shortened: as §1
# CaBem1-D1 = molecular target: CaBem1-D1
# Procedure, shortened: as §1
# CaBzz1-D1 = molecular target: CaBzz1-D1
# Procedure, shortened: as §1
# CaBzz1-D2 = molecular target: CaBzz1-D2
# Procedure, shortened: as §1
# CaCyk3 = molecular target: CaCyk3
# Procedure, shortened: as §1
# CaFus1 = molecular target: CaFus1
# Procedure, shortened: as §1
# CaHof1 = molecular target: CaHof1
# Procedure, shortened: as §1
# CaHse1 = molecular target: CaHse1
# Procedure, shortened: as §1
# CaLsb1 = molecular target: CaLsb1
# Procedure, shortened: as §1
# CaLsb4 = molecular target: CaLsb4
# Procedure, shortened: as §1
# CaMyo5 = molecular target: CaMyo5
# Procedure, shortened: as §1
# CaNbp2 = molecular target: CaNbp2
# Procedure, shortened: as §1
# CaRvs167 = molecular target: CaRvs167
# Procedure, shortened: as §1
# CaRvs167-3 = molecular target: CaRvs167-3
# Procedure, shortened: as §1
# CaSho1 = molecular target: CaSho1
# Procedure, shortened: as §1
# CaSla1-D1-D2 = molecular target: CaSla1-D1-D2
# Procedure, shortened: as §1
# CaSla1-D3 = molecular target: CaSla1-D3
# Procedure, shortened: as §1
# ScAbp1 = molecular target: ScAbp1
# Procedure, shortened: as §1
# ScBbc1 = molecular target: ScBbc1
# Procedure, shortened: as §1
# ScBem1-D1 = molecular target: ScBem1-D1
# Procedure, shortened: as §1
# ScBzz1-D1 = molecular target: ScBzz1-D1
# Procedure, shortened: as §1
# ScBzz1-D2 = molecular target: ScBzz1-D2
# Procedure, shortened: as §1
# ScCyk3 = molecular target: ScCyk3
# Procedure, shortened: as §1
# ScFus1 = molecular target: ScFus1
# Procedure, shortened: as §1
# ScHof1 = molecular target: ScHof1
# Procedure, shortened: as §1
# ScHse1 = molecular target: ScHse1
# Procedure, shortened: as §1
# ScLsb1 = molecular target: ScLsb1
# Procedure, shortened: as §1
# ScLsb2 = molecular target: ScLsb2
# Procedure, shortened: as §1
# ScLsb3 = molecular target: ScLsb3
# Procedure, shortened: as §1
# ScLsb4 = molecular target: ScLsb4
# Procedure, shortened: as §1
# ScMyo3 = molecular target: ScMyo3
# Procedure, shortened: as §1
# ScMyo5 = molecular target: ScMyo5
# Procedure, shortened: as §1
# ScNbp2 = molecular target: ScNbp2
# Procedure, shortened: as §1
# ScPex13 = molecular target: ScPex13
# Procedure, shortened: as §1
# ScRvs167 = molecular target: ScRvs167
# Procedure, shortened: as §1
# ScSho1 = molecular target: ScSho1
# Procedure, shortened: as §1
# ScSla1-D1-D2 = molecular target: ScSla1-D1-D2
# Procedure, shortened: as §1
# ScSla1-D3 = molecular target: ScSla1-D3
# Procedure, shortened: as §1
# SpAbp1-D1 = molecular target: SpAbp1-D1
# Procedure, shortened: as §1
# SpBbc1 = molecular target: SpBbc1
# Procedure, shortened: as §1
# SpBzz1-D1 = molecular target: SpBzz1-D1
# Procedure, shortened: as §1
# SpBzz1-D2 = molecular target: SpBzz1-D2
# Procedure, shortened: as §1
# SpCyk3 = molecular target: SpCyk3
# Procedure, shortened: as §1
# SpHof1 = molecular target: SpHof1
# Procedure, shortened: as §1
# SpHof1-2 = molecular target: SpHof1-2
# Procedure, shortened: as §1
# SpHof1-3 = molecular target: SpHof1-3
# Procedure, shortened: as §1
# SpHse1 = molecular target: SpHse1
# Procedure, shortened: as §1
# SpLsb1 = molecular target: SpLsb1
# Procedure, shortened: as §1
# SpLsb4 = molecular target: SpLsb4
# Procedure, shortened: as §1
# SpMyo1 = molecular target: SpMyo1
# Procedure, shortened: as §1
# SpNbp2 = molecular target: SpNbp2
# Procedure, shortened: as §1
# SpPex13 = molecular target: SpPex13
# Procedure, shortened: as §1
# SpRvs167 = molecular target: SpRvs167
# Procedure, shortened: as §1
# SpSla1-D1-D2 = molecular target: SpSla1-D1-D2
# Procedure, shortened: as §1
# SpSla1-D3 = molecular target: SpSla1-D3
# Procedure, shortened: as §1
binder,measurement,setting,value
NNQRRKPLLLNIGDH,SPOT peptide array binding signal intensity,AgAbp1,108
same,SPOT peptide array binding signal intensity,AgBbc1,≤ 0
same,SPOT peptide array binding signal intensity,AgBem1-D1,≤ 0
same,SPOT peptide array binding signal intensity,AgBzz1-D1,≤ 0
same,SPOT peptide array binding signal intensity,AgBzz1-D2,54
same,SPOT peptide array binding signal intensity,AgCyk3,0.5
same,SPOT peptide array binding signal intensity,AgFus1,305
same,SPOT peptide array binding signal intensity,AgHof1,6
same,SPOT peptide array binding signal intensity,AgHse1,1660
same,SPOT peptide array binding signal intensity,AgLsb1,≤ 0
same,SPOT peptide array binding signal intensity,AgLsb4,≤ 0
same,SPOT peptide array binding signal intensity,AgMyo5,1
same,SPOT peptide array binding signal intensity,AgNbp2,68.5
same,SPOT peptide array binding signal intensity,AgRvs167,5.67
same,SPOT peptide array binding signal intensity,AgSho1,24.5
same,SPOT peptide array binding signal intensity,AgSla1-D1-D2,175
same,SPOT peptide array binding signal intensity,AgSla1-D3,5.5
same,SPOT peptide array binding signal intensity,CaAbp1-D1,330
same,SPOT peptide array binding signal intensity,CaAbp1-D2,458
same,SPOT peptide array binding signal intensity,CaBbc1,≤ 0
same,SPOT peptide array binding signal intensity,CaBem1-D1,≤ 0
same,SPOT peptide array binding signal intensity,CaBzz1-D1,≤ 0
same,SPOT peptide array binding signal intensity,CaBzz1-D2,≤ 0
same,SPOT peptide array binding signal intensity,CaCyk3,1.5
same,SPOT peptide array binding signal intensity,CaFus1,1030
same,SPOT peptide array binding signal intensity,CaHof1,≤ 0
same,SPOT peptide array binding signal intensity,CaHse1,21
same,SPOT peptide array binding signal intensity,CaLsb1,0.5
same,SPOT peptide array binding signal intensity,CaLsb4,≤ 0
same,SPOT peptide array binding signal intensity,CaMyo5,≤ 0
same,SPOT peptide array binding signal intensity,CaNbp2,528
same,SPOT peptide array binding signal intensity,CaRvs167,12
same,SPOT peptide array binding signal intensity,CaRvs167-3,35.8
same,SPOT peptide array binding signal intensity,CaSho1,420
same,SPOT peptide array binding signal intensity,CaSla1-D1-D2,≤ 0
same,SPOT peptide array binding signal intensity,CaSla1-D3,2.25
same,SPOT peptide array binding signal intensity,ScAbp1,442
same,SPOT peptide array binding signal intensity,ScBbc1,≤ 0
same,SPOT peptide array binding signal intensity,ScBem1-D1,3
same,SPOT peptide array binding signal intensity,ScBzz1-D1,16.5
same,SPOT peptide array binding signal intensity,ScBzz1-D2,≤ 0
same,SPOT peptide array binding signal intensity,ScCyk3,33
same,SPOT peptide array binding signal intensity,ScFus1,272
same,SPOT peptide array binding signal intensity,ScHof1,0.5
same,SPOT peptide array binding signal intensity,ScHse1,1820
same,SPOT peptide array binding signal intensity,ScLsb1,≤ 0
same,SPOT peptide array binding signal intensity,ScLsb2,≤ 0
same,SPOT peptide array binding signal intensity,ScLsb3,68
same,SPOT peptide array binding signal intensity,ScLsb4,≤ 0
same,SPOT peptide array binding signal intensity,ScMyo3,≤ 0
same,SPOT peptide array binding signal intensity,ScMyo5,≤ 0
same,SPOT peptide array binding signal intensity,ScNbp2,112
same,SPOT peptide array binding signal intensity,ScPex13,≤ 0
same,SPOT peptide array binding signal intensity,ScRvs167,4.33
same,SPOT peptide array binding signal intensity,ScSho1,676
same,SPOT peptide array binding signal intensity,ScSla1-D1-D2,37
same,SPOT peptide array binding signal intensity,ScSla1-D3,≤ 0
same,SPOT peptide array binding signal intensity,SpAbp1-D1,384
same,SPOT peptide array binding signal intensity,SpBbc1,0.5
same,SPOT peptide array binding signal intensity,SpBzz1-D1,136
same,SPOT peptide array binding signal intensity,SpBzz1-D2,≤ 0
same,SPOT peptide array binding signal intensity,SpCyk3,≤ 0
same,SPOT peptide array binding signal intensity,SpHof1,93.2
same,SPOT peptide array binding signal intensity,SpHof1-2,2.5
same,SPOT peptide array binding signal intensity,SpHof1-3,892
same,SPOT peptide array binding signal intensity,SpHse1,1730
same,SPOT peptide array binding signal intensity,SpLsb1,≤ 0
same,SPOT peptide array binding signal intensity,SpLsb4,≤ 0
same,SPOT peptide array binding signal intensity,SpMyo1,≤ 0
same,SPOT peptide array binding signal intensity,SpNbp2,133
same,SPOT peptide array binding signal intensity,SpPex13,≤ 0
same,SPOT peptide array binding signal intensity,SpRvs167,≤ 0
same,SPOT peptide array binding signal intensity,SpSla1-D1-D2,≤ 0
same,SPOT peptide array binding signal intensity,SpSla1-D3,≤ 0
